Bioassay records as filed in PubChem.
Most compounds without a hit are left out; they make up all but 0.93% or so of the library.
HIF act – HIF pathway transcriptional activation; U2OS HRE-luciferase reporter, luminescence; normalized: DMSO 0%, desferrioxamine 100%; activation, % at 7.5 µM (by protocol); actives 0.32% (n = 300,000); AID 1910;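 active means mean activation of at least 10% of the iron chelator positive control signal, with at least half of replicates also reaching 10%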
697 NFkB inh – inhibitors of the PMA/ionomycin-induced NF-kB reporter in 697 B cells | 697 B-cell NF-kB luciferase reporter, 16 h | inhibition, % at 4 µM | actives 0.33% (n = 330,000); in the data active means inhibition above about 35%
Jurkat NFkB inh – inhibitors of the PMA/ionomycin-induced NF-kB reporter in Jurkat cells; actives 0.53% (n = 330,000); PMA/ionomycin-induced NF-kB luciferase reporter, luminescence; AID 435003; inhibition, % at 4 µM; in the data active means inhibition above about 50%
CFTR F508del cor – CFTR F508del correction in bronchial cells; AID 720511; activity (quench increase), % at 7.58 µM; CFBE cells, YFP halide quenching; stimulated with forskolin plus potentiator P3; % fluorescence drop versus neutral controls; actives 0.36% (n = 350,000);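 active means mean added fluorescence quench of at least 8% versus neutral control, with both replicates also reaching 8%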;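 further: cells transiently co-express mutant CFTR-F508del with the halide-sensitive YFP; corrector assay measuring rescue of mutant channel to the surface after 24 h compound exposure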
* = called active by the depositor; . = no result given; ! = not active in a repeat.

SMILES	HIF act	697 NFkB inh	Jurkat NFkB inh	CFTR F508del cor
Cc1ccccc1S(=O)(=O)N1C[C@@H](O)COC[C@H]2O[C@H](CC(=O)NCCc3ccccc3)CC[C@@H]21	.	.	.	0
CCCCOC(=O)n1c(=O)oc2cc(S(=O)(=O)N3CCCCC3)ccc21	55*	19	17	.
COc1ccccc1-c1cn(CC[C@H]2CC[C@@H](NC(=O)Cc3ccccn3)[C@H](CO)O2)nn1	.	.	.	0
CCCC(=Nc1ccccc1OC)C1=C(O)CC(c2ccccc2)CC1=O (stereo not drawn)	0	7	14	.
c1ccc(-c2cc(-c3nnco3)c3ccccc3n2)nc1	0	10	-9	-1
O=C(Nc1ccc(Br)cn1)c1cccc2ccccc12	3	-58	24	14*
N/C(=N\OC(=O)c1ccccc1Cl)c1ccncc1	-2	-87	-92	0
NNc1nc2sc3c(c2c(=O)n1Cc1ccccc1)CCC3	0	13	-19	-2
CC1=Nc2cc(C(=O)NCC3CCCO3)ccc2Sc2ccc(C)cc21 (stereo not drawn)	1	-37	49	10*
CCCCCCCCCS(=O)(=O)N/N=C/c1cccc([N+](=O)[O-])c1	71*	9	6	.
Cn1cc(C(=O)N/N=C/c2ccc3c(c2)OCO3)c2ccccc21	3	-201	2	9.1*
C#CCOCCOCCOCCNc1nc(N2CCN(C(=O)[C@H]([C@@H](C)CC)n3cc(CCC(=O)O)nn3)CC2)nc(N2CCN(C(=O)[C@H](CCCCN)n3cc(CCCC)nn3)CC2)n1	.	.	.	9.2*
COc1ccc2c(c1)c(C(=O)CN1CCc3ccccc3C1)c(C)n2C	44*	-6	0	0
N#Cc1ccccc1S(=O)(=O)N1CCN(c2cnccn2)CC1	68*	-4	-8	-3
CC(=O)c1cccc(NC(=O)CN(C)S(=O)(=O)c2cccc3nsnc23)c1	14*	-5	5	2
O=c1ccc2[n+]([O-])c3ccc(O)cc3oc-2c1	-1	.	.	23*
CO[C@H](CN(C)C(=O)c1ccccc1F)[C@H](C)CN([C@H](C)CO)S(=O)(=O)c1ccccc1	.	.	.	1
C[C@@H]1CN([C@@H](C)CO)C(=O)c2cc(-c3cccnc3)cnc2O[C@H]1CN(C)C(=O)C1CC1	.	.	.	-1
COc1ccccc1NC(=O)C(=O)NCC(c1ccco1)N1CCc2ccccc21 (stereo not drawn)	-46	-10	5	9.8*
CC(=O)N1Cc2cc(C(=O)NCC(F)(F)F)nc(-c3cccc(-c4cccnc4)c3)c2[C@@H]1CCO	.	.	.	8.9*!
CCC/C(=N\NC(=O)c1csc(C)c1C)c1cccs1	3	-114	-60	.
CC1CN(S(=O)(=O)c2cccc(C(=O)Nc3cc(Cl)ccc3N3CCOCC3)c2)CC(C)O1 (stereo not drawn)	.	4	-18	20*
CCCNC(=O)N(C)C[C@H]1Oc2cc(-c3cncnc3)ccc2S(=O)(=O)N([C@@H](C)CO)C[C@@H]1C	.	.	.	0
COc1cccc(CN2CC3(CN(C(C)=O)C3)c3c(n(C)c4cc(OC)ccc34)[C@@H]2CO)c1	.	.	.	0
O=C(C1=C[C@@H](c2ccc3c(c2)Cc2ccccc2-3)C[C@@H](OCCCCO)O1)N1CCCCC1	.	.	.	1
SMILES	HIF act	697 NFkB inh	Jurkat NFkB inh	CFTR F508del cor
C[C@@H]1CN([C@H](C)CO)S(=O)(=O)c2ccc(/C=C/c3ccccc3)cc2O[C@H]1CN(C)C(=O)NC1CCCCC1	.	.	.	9.6*
CN1CCN(c2ccccc2NC(=O)c2ccc(-c3ccc(Cl)c(Cl)c3)o2)CC1	1	-2	7	1
COc1ccc(CCn2c(NN=C(C)C)nc3c2c(=O)[nH]c(=O)n3C)cc1	0	14	8	9.8*
COc1ccc(CN(C)C[C@H]2Oc3ccc(NC(=O)Cc4cn(C)c5ccccc45)cc3CC(=O)N([C@H](C)CO)C[C@@H]2C)cc1	.	.	.	3
CC(=O)Nc1cccc(NC(=O)CN2c3cccc4cccc(c34)S2(=O)=O)c1	.	12	2	24*
CS(=O)(=O)N1CC2(C1)[C@H](c1ccccc1)[C@@H](CO)N2CC1CC1	.	.	.	-2
CCCNC(=O)c1cc2nc(-c3ccccc3)cc(C(F)(F)F)n2n1	96*	-5	-17	.
CC(=O)NS(=O)(=O)c1ccc(NC(=O)CSc2ccc(Cl)cc2)cc1	-1	16	8	9.6*
O=C(COC(=O)COc1ccccc1)NCCc1ccccc1	0	-1	7	-1
CO[C@@H]1CN(C)C(=O)c2ccc(NC(C)=O)cc2OC[C@H](C)N(C(=O)C2CCOCC2)C[C@H]1C	.	.	.	-5
COc1ccc2c3c([nH]c2c1)[C@@H](CO)N(C(=O)c1cnccn1)CC31CCN(S(C)(=O)=O)CC1	.	.	.	1
C/C=C/c1ccc([C@H]2[C@@H](CO)N(CC3CCCC3)[C@H]2CNC(C)=O)cc1	.	.	.	1
Cc1ccc(C)c(S(=O)(=O)N2CCCCC2CCNC(=O)C(=O)NCc2cccnc2)c1 (stereo not drawn)	0	2	20	1
